PubChem BioAssay
The source made the active and inactive calls.

What was measured:
[1] = E. coli DRC41 culture turbidity changes, primary screen, E. coli filamentation inducer project, strain DRC41, OD650, 48 h (AID 1152);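 further: E. coli MC1000 strain DRC41 lacking acrAB efflux pump and sulA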; conditions: E. coli DRC41 (acrAB sulA), higher = more signal, called active from +8 up or from −8 down
[2] = small-molecule binders of probe aLefty1, primary screen, biochemical, small-molecule microarray, 635/667 nm fluorescence (AID 1153); conditions: higher = more signal;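 further: score merges spot fluorescence with signal-to-noise ratio from the scanned slide images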
[3] = PSAC antagonists in infected red cells, primary screen, cell-based, P. falciparum Indochina, OD700, 1 h (AID 1154); conditions: P. falciparum Indochina infected RBC osmotic lysis, higher = more signal, called active from +8 up or from −8 down
[4] = PSAC antagonists in infected red cells, primary screen, cell-based, P. falciparum Indochina, OD700, 2 h (AID 1155);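 further: lysis reports solute entry through the parasite surface anion channel PSAC; channel blockers reduce lysis of infected cells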; conditions: P. falciparum Indochina infected erythrocytes, osmotic lysis OD700; higher = more signal, called active from +8 up or from −8 down
[5] = osmotic lysis modulators in infected erythrocytes, primary screen, PSAC antagonist project, cell-based, P. falciparum Indochina, OD700, 3 h (AID 1156); conditions: higher = more signal, called active from +8 up or from −8 down
[6] = PSAC antagonists in infected red cells, primary screen, cell-based, P. falciparum Indochina, OD700, 18 h (AID 1157); conditions: P. falciparum Indochina infected erythrocytes, osmotic lysis OD700, 18 h; higher = more signal, called active from +8 up or from −8 down
[7] = modulators of S6 phosphorylation in cells, primary screen, cell-based, A549, cytoblot, luminescence, serum-stimulated (AID 1158); conditions: A549 phospho-S6 cytoblot, 5 h, higher = more signal;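 further: serum-stimulated A549 lung adenocarcinoma cells; signal is phosphorylated S6 detected by cytoblot immunostaining with HRP secondary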
[8] = biological target: NADPH oxidase 2 (Homo sapiens) (UniProt P04839); experiment: NOX2-dependent H2O2 signal modulators, primary screen, NOX inhibitor project, cell-based, HEK293-NOX2, PMA-stimulated, Amplex Red fluorescence (AID 1159); conditions: 45 min, higher = more signal, called active from +8 up or from −8 down; further: test concentration not given here
[9] = biological target: NADPH oxidase 4 (Homo sapiens) (UniProt Q9NPH5); experiment: NOX4-dependent H2O2 signal modulators, primary screen, NOX inhibitor project, cell-based, HEK293-NOX4, tetracycline-induced, Amplex Red fluorescence (AID 1160); conditions: 45 min, higher = more signal, called active from +8 up or from −8 down
[10] = biological target: NADPH oxidase 5 (Homo sapiens) (UniProt Q96PH1); experiment: NOX5-dependent H2O2 signal modulators, primary screen, NOX inhibitor project, cell-based, HEK293-NOX5, Amplex Red fluorescence (AID 1161); conditions: HEK293-NOX5, ionomycin, 45 min, higher = more signal
Sequence of NADPH oxidase 5 (Homo sapiens) (Q96PH1 whole entry, looked up): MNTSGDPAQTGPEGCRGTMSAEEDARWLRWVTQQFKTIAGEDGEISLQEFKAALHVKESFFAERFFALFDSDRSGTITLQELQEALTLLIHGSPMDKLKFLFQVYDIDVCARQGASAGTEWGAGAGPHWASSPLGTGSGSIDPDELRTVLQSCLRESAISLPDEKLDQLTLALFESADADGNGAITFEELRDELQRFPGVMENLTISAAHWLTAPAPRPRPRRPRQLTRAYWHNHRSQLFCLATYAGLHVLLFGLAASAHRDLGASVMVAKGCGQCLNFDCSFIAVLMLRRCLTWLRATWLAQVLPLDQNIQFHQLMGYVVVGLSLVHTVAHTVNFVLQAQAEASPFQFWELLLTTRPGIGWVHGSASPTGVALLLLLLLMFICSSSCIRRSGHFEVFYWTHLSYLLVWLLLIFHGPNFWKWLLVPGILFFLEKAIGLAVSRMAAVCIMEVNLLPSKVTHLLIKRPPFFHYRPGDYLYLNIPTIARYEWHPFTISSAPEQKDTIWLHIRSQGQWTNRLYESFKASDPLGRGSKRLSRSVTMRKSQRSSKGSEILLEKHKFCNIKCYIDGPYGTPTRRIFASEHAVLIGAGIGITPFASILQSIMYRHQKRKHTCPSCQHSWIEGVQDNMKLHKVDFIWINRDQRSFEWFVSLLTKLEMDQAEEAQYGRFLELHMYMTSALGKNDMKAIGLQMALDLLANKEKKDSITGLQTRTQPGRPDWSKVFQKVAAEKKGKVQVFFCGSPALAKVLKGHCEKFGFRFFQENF

Sequence of NADPH oxidase 2 (Homo sapiens) (P04839 whole entry, looked up): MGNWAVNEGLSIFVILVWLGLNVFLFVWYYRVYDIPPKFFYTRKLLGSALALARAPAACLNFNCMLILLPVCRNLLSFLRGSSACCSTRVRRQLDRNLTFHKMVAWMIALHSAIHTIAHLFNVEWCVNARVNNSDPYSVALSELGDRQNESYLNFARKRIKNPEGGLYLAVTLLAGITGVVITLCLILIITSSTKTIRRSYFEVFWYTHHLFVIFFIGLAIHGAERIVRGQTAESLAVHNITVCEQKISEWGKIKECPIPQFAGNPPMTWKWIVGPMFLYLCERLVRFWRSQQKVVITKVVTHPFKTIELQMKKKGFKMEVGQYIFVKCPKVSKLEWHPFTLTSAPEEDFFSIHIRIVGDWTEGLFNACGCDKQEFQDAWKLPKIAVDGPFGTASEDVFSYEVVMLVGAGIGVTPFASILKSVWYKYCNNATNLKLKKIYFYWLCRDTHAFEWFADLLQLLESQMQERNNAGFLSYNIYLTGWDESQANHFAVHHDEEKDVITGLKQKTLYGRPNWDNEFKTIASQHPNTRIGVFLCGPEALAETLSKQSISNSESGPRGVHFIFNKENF
Sequence of NADPH oxidase 4 (Homo sapiens) (Q9NPH5 whole entry, looked up): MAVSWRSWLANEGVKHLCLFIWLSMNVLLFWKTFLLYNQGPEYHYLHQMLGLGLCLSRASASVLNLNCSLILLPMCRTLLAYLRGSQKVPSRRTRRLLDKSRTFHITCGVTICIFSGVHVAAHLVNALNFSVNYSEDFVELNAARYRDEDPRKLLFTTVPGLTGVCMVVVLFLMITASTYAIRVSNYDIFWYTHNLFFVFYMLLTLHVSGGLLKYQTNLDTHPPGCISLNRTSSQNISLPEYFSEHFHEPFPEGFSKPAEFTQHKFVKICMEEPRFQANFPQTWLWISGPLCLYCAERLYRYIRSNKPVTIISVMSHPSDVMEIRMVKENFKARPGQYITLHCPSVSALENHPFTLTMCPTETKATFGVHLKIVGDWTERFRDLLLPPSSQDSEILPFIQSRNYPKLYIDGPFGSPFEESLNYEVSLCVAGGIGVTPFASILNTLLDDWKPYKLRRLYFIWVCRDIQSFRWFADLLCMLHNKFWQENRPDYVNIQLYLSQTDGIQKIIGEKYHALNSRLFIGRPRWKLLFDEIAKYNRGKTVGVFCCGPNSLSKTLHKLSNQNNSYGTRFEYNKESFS

| Compound | z-score [1] | composite z-score [2] | z-score [3] | z-score [4] | z-score [5] | z-score [6] | z-score [7] | z-score [8] | z-score [9] | z-score [10] |
| --- | --- | --- | --- | --- | --- | --- | --- | --- | --- | --- |
| O=C(CS)NCCCCCNC(=O)[C@H]1C[C@H]2C(=O)N3CCC[C@H]3C(=O)N2[C@H]1c1ccc(O)cc1 | 1.65 (inactive) | 0.357 | 2.68 (inactive) | -0.856 (inactive) | -2.55 (inactive) | -1.63 (inactive) | 1.24 | 0.274 (inactive) | 0.00663 (inactive) | 0.214 |
| COc1ccc([Si](C)(C)[C@H]2[C@H](CC(=O)N3Cc4ccccc4C[C@H]3CO)O[C@@]3(C(=O)N(Cc4cccc(N5CCOC5=O)c4)c4ccccc43)[C@@H]2C)cc1 | 0.666 (inactive) | -0.012 | 4.02 (inactive) | 1.09 (inactive) | 0.739 (inactive) | 0.771 (inactive) | 2.73 | -1.14 (inactive) | 0.916 (inactive) | -1.09 |
| C=CCC(OC(C)=O)[C@@H]1[C@@H](N(Cc2cc3ccccc3o2)C(=O)Cc2ccc(F)cc2)c2cc(OCCCO)ccc2N1C(=O)c1ccc(-c2ccccc2)cc1 (stereo not given in full) | 1.66 (inactive) | 0.0091 | -0.171 (inactive) | 0.229 (inactive) | -0.454 (inactive) | 0.0413 (inactive) | 0.437 | 0.578 (inactive) | 0.684 (inactive) | 0.314 |
| O=C1OCCC=C[C@H]2OC34C=CCN(Cc5ccccc5)C(=O)[C@H]3N(CCO)C(=O)[C@@H]4C12 (stereo not given in full) | 2.51 (inactive) | -0.133 | 1.07 (inactive) | -0.436 (inactive) | -0.769 (inactive) | -0.8 (inactive) | 1.82 | 0.681 (inactive) | -0.573 (inactive) | 0.869 |
| Cc1ccc(S[C@]2(C(=O)NC3CC3)CC(=O)N(Cc3cc(C(F)(F)F)cc(C(F)(F)F)c3)[C@@H]2c2ccc(CO)cc2)cc1 | 0.537 (inactive) | -0.0186 | 1.21 (inactive) | -0.861 (inactive) | 1.08 (inactive) | -1.95 (inactive) | 0.95 | 0.249 (inactive) | -0.00878 (inactive) | 1.78 |
| CC(C)N1CC=CC23O[C@@H]4/C=C\CCCOC(=O)C4[C@H]2C(=O)N(CCCCCO)[C@@H]3C1=O (stereo not given in full) | 1.57 (inactive) | -0.285 | -0.455 (inactive) | 0.0907 (inactive) | 0.658 (inactive) | -0.258 (inactive) | 0.946 | 0.845 (inactive) | -0.00488 (inactive) | 1.7 |
| Cc1ccc(N2C(=O)c3ccccc3[C@@H](C(=O)NCc3ccccc3)[C@@H]2c2ccc(CO)cc2)nc1 | 1.85 (inactive) | 0.26 | 2.1 (inactive) | -0.349 (inactive) | -0.199 (inactive) | -0.509 (inactive) | -1.72 | -0.109 (inactive) | 1.03 (inactive) | 0.298 |
| C=CC[C@@]1(C(=O)N2CCOCC2)N=C(c2ccc(OCCCO)cc2)O[C@@H]1c1ccccc1 | 1.24 (inactive) | -0.269 | 20.8 (active) | 4.03 (inactive) | 2.25 (inactive) | 1.11 (inactive) | -0.115 | -1.04 (inactive) | 0.471 (inactive) | -1 |
| C=CCNC(=O)[C@@H]1[C@H]2C(=O)O[C@H](c3ccccc3)[C@H](c3ccccc3)N2[C@H](c2ccc(OCCO)cc2)[C@@]12C(=O)N(C(=O)OCCOC)c1ccc(C#CC3(O)CCCCCC3)cc12 | 2.62 (inactive) | 0.372 | 5.36 (inactive) | 2.14 (inactive) | 0.539 (inactive) | 0.761 (inactive) | 3.82 | 1.03 (inactive) | 0.845 (inactive) | -1.14 |
| C=CCN1C(=O)[C@@]2(Cc3ccccc3)N=C(c3ccc(OCCCO)cc3)O[C@H]2c2ccccc21 | 0.0648 (inactive) | 0.48 | 33.3 (active) | 32 (active) | 2.61 (inactive) | 9.79 (active) | -0.586 | -1.87 (inactive) | 0.969 (inactive) | 0.0569 |
| C=CC[C@]1(C(=O)O)N=C(c2ccc(OCCCO)cc2)O[C@H]1c1ccccc1 | 1.14 (inactive) | -0.0984 | 11.7 (active) | 0.66 (inactive) | 0.211 (inactive) | 0.198 (inactive) | 0.663 | -0.343 (inactive) | 0.388 (inactive) | 1.22 |
| COc1ccc([C@H]2C[C@H]3C(Br)=C[C@]2(OC)C(=O)[C@]32CO2)cc1 | -0.882 (inactive) | -0.0536 | 0.262 (inactive) | 0.0516 (inactive) | -0.29 (inactive) | -0.21 (inactive) | -0.242 | 0.0866 (inactive) | 0.295 (inactive) | -0.292 |
| O=C1c2ccccc2[C@](Cc2ccccc2I)(C(=O)NCC(F)(F)F)[C@H](c2ccc(CO)cc2)N1Cc1ccccc1C(F)(F)F | 1.37 (inactive) | -0.597 | 2.78 (inactive) | 0.55 (inactive) | 0.564 (inactive) | 0.449 (inactive) | 0.179 | 1.27 (inactive) | 0.605 (inactive) | 2.32 |
| O=C1O[C@@H](c2ccccc2)[C@@H](c2ccccc2)N2[C@@H](c3ccc(OCCO)cc3)[C@]3(C(=O)Nc4ccc(C#CCCO)cc43)[C@@H](C(=O)N3CCN(c4ncccn4)CC3)[C@H]12 | 0.533 (inactive) | 0.242 | 3.54 (inactive) | 1.71 (inactive) | -1.56 (inactive) | 0.664 (inactive) | -0.436 | 2 (inactive) | 0.677 (inactive) | 0.589 |
| NC(=O)NCC#Cc1ccc2c(c1)[C@]1(C(=O)N2)[C@H](C(N)=O)[C@H]2C(=O)O[C@H](c3ccccc3)[C@H](c3ccccc3)N2[C@@H]1c1ccccc1OCCO | -0.925 (inactive) | 0.199 | 2.15 (inactive) | 0.0353 (inactive) | -3.88 (inactive) | -0.146 (inactive) | -0.128 | 2.1 (inactive) | 1 (inactive) | 0.53 |
| CC[C@@H]1C=C(C(=O)O)[C@H](c2ccccc2)N1S(=O)(=O)c1ccc([N+](=O)[O-])cc1 | -3.21 (inactive) | -0.405 | 1.3 (inactive) | 1.01 (inactive) | 0.751 (inactive) | 1.15 (inactive) | -0.37 | 0.325 (inactive) | -0.0428 (inactive) | -0.526 |
| Cc1ccc(S[C@]2(C(=O)O)CC(=O)N(Cc3cc(C(F)(F)F)cc(C(F)(F)F)c3)[C@@H]2c2ccc(CO)cc2I)cc1 | 0.367 (inactive) | 0.26 | 5.86 (inactive) | 0.877 (inactive) | 1.03 (inactive) | 0.522 (inactive) | 0.243 | 1.75 (inactive) | -2.5 (inactive) | 0.547 |
| CO[C@H]1O[C@H](CO)[C@@H](OC(=O)CCc2ccccc2)[C@@H]2OC(=O)[C@H](Cc3cccc(Br)c3)C/C=C/C[C@@H](Cc3cccc(Br)c3)C(=O)O[C@@H]12 | 3.1 (inactive) | -0.139 | 1.18 (inactive) | -0.807 (inactive) | -0.856 (inactive) | -1.19 (inactive) | 2.26 | 2.16 (inactive) | 1.57 (inactive) | 1.28 |
| CCOC(=O)C[C@H]1[C@H](OC(=O)Cc2ccc3c(c2)OCO3)[C@@H](NC(=O)c2ccc3ccccc3c2)c2cc(OCCCO)ccc2N1C(=O)Cc1ccc(OC)cc1 | 2.54 (inactive) | -0.0626 | 18 (active) | 2.41 (inactive) | -1.47 (inactive) | -0.15 (inactive) | 2.6 | -0.629 (inactive) | 0.799 (inactive) | 1.08 |
| COC(=O)Cn1c(C(=O)N2CCCC2)cc2c1C[C@H]1CN(C(=O)c3ccccc3)[C@@](Cc3ccccc3)(C(=O)OC)[C@@H]21 | -0.406 (inactive) | 0.257 | 1.54 (inactive) | 0.104 (inactive) | 0.16 (inactive) | 0.469 (inactive) | 0.136 | 0.489 (inactive) | 0.217 (inactive) | -2.54 |
| CO[C@H]1COC(=O)CC=C[C@@H](C)COC(=O)[C@@H](C)NC(=O)CC=C[C@@H]1C | -0.414 (inactive) | -0.276 | -0.401 (inactive) | -0.599 (inactive) | -0.768 (inactive) | -0.872 (inactive) | 2.57 | -0.206 (inactive) | 0.534 (inactive) | 0.984 |
| CO[C@@H]1COC(=O)CC=C[C@@H](C)[C@H](OC)COC(=O)CC=C[C@H]1C | 0.356 (inactive) | -0.257 | -0.611 (inactive) | -0.163 (inactive) | -0.335 (inactive) | -0.0143 (inactive) | 0.711 | -0.49 (inactive) | 0.276 (inactive) | 0.586 |
| CO[C@H]1COC(=O)[C@H](C)NC(=O)CC=C[C@@H](C)[C@H](NS(=O)(=O)c2ccc(C)cc2)COC(=O)CC=C[C@@H]1C | -0.154 (inactive) | -0.232 | 0.868 (inactive) | 0.41 (inactive) | 0.229 (inactive) | 0.33 (inactive) | 0.356 | 0.734 (inactive) | 0.631 (inactive) | 0.971 |
| COC(=O)c1ccc(C#CC(NP(=O)(c2ccccc2)c2ccccc2)c2ccccc2)cc1 (stereo not given) | -0.817 (inactive) | 0.0312 | 10.2 (active) | 1.16 (inactive) | 1.04 (inactive) | 0.936 (inactive) | 0.806 | 0.00908 (inactive) | -0.556 (inactive) | -4.46 |
| C[C@]1(C(=O)NCCN2CCOCC2)c2ccccc2C(=O)N(Cc2ccccc2)[C@H]1c1ccc(CO)cc1 | 0.402 (inactive) | -0.0969 | 5.59 (inactive) | 0.516 (inactive) | 1.88 (inactive) | 0.719 (inactive) | 0.282 | 0.346 (inactive) | -1.61 (inactive) | -2.77 |
